Data: PubChem BioAssay (NCI)
“And” between values parts separate entries of the source, which are not always exact repeats. Identical values can stand only once. The panel holds about 83,000 compounds, 20% with a hit somewhere; the sample as a whole holds those more often.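 96-well plates, one dose, 48 hours. Percent growth reported; active if below 10.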 The source made the active and inactive calls.

Key:
Test in all cases: NCI-60 one-dose screen, 48 h (100 = growth as untreated, 0 = no growth, -100 = all killed)
Conditions in all cases: 10 µM unless noted
NCI-H23 lung = tested on: NCI-H23 lung
NCI-H226 lung = tested on: NCI-H226 lung
NCI-H322M lung = tested on: NCI-H322M lung
HOP-62 NSCLC = tested on: HOP-62 NSCLC
NCI-H460 lung = tested on: NCI-H460 lung
HOP-92 NSCLC = tested on: HOP-92 NSCLC
NCI-H522 lung = tested on: NCI-H522 lung
A549/ATCC NSCLC = tested on: A549/ATCC NSCLC
786-0 renal = tested on: 786-0 renal
COLO 205 colon = tested on: COLO 205 colon
DU-145 prostate = tested on: DU-145 prostate
K-562 leukemia = tested on: K-562 leukemia
MALME-3M melanoma = tested on: MALME-3M melanoma
MDA-MB-231 breast = tested on: MDA-MB-231 breast
SF-268 CNS = tested on: SF-268 CNS
SF-295 CNS = tested on: SF-295 CNS
SF-539 CNS = tested on: SF-539 CNS
UACC-257 melanoma = tested on: UACC-257 melanoma
M14 melanoma = tested on: M14 melanoma
RXF 393 renal = tested on: RXF 393 renal

Measured: growth

O=C1C=CC[C@H](/C=C/c2ccccc2)O1
12.2% (inactive) and 7.95% (active): A549/ATCC NSCLC
48.2% (inactive) and -27.8% (active): 786-0 renal
57.9% (inactive) and -70.8% (active): COLO 205 colon
14.6% (inactive) and -20.2% (active): K-562 leukemia
active: NCI-H460 lung 4.39% and -32.3% | DU-145 prostate -3.41% and 0.622% | SF-268 CNS 7.78% and 7.94% | SF-295 CNS -0.286% and 0.195%
inactive: NCI-H23 lung 37.8% and 40.7% | NCI-H522 lung 13.9% and 47.5% | MALME-3M melanoma 61.9% and 55.5% | MDA-MB-231 breast 55.6% and 36.6% | UACC-257 melanoma 47% and 15.3% | M14 melanoma 53.7% and 27.8%
29.8% (inactive) and -33% (active): NCI-H226 lung
13.2% (inactive) and -60.2% (active): SF-539 CNS
25.5% (inactive) and 4.12% (active): NCI-H322M lung
64.7% (inactive) and -48.7% (active): HOP-62 NSCLC
10.3% (inactive) and -15.8% (active): HOP-92 NSCLC

N=c1sc2ccccc2n1CC(=O)O
inactive: NCI-H23 lung 108% | NCI-H226 lung 98.1% | NCI-H322M lung 103% | HOP-62 NSCLC 88.8% | NCI-H460 lung 109% | HOP-92 NSCLC 82.1% | NCI-H522 lung 87.1% | A549/ATCC NSCLC 83.7% | 786-0 renal 101% | COLO 205 colon 106% | DU-145 prostate 110% | K-562 leukemia 108% | MALME-3M melanoma 110% | MDA-MB-231 breast 102% | RXF 393 renal 113% | SF-268 CNS 98.7% | SF-295 CNS 98% | SF-539 CNS 101% | UACC-257 melanoma 89.7% | M14 melanoma 95.7%

O=C(O)/C=C/C=C/c1ccccc1
inactive: NCI-H23 lung 104% and 99.9% | NCI-H226 lung 99.4% and 100% | NCI-H322M lung 104% and 107% | HOP-62 NSCLC 102% and 105% | NCI-H460 lung 107% and 112% | HOP-92 NSCLC 99.5% and 102% | NCI-H522 lung 94.8% and 106% | A549/ATCC NSCLC 98.4% and 97.8% | 786-0 renal 105% and 109% | COLO 205 colon 105% and 113% | DU-145 prostate 106% and 109% | K-562 leukemia 114% and 110% | MALME-3M melanoma 103% and 114% | MDA-MB-231 breast 101% and 106% | RXF 393 renal 113% and 120% | SF-268 CNS 101% | SF-295 CNS 105% and 101% | SF-539 CNS 96.7% and 98.6% | UACC-257 melanoma 102% and 93.2% | M14 melanoma 101%

N#Cc1ccc(/C=C/C(=O)c2ccccc2)cc1
active: K-562 leukemia -35.8% and 6.11%
inactive: NCI-H23 lung 100% and 95.2% | NCI-H226 lung 105% and 107% | NCI-H322M lung 93.2% and 98.2% | HOP-62 NSCLC 96.6% and 110% | NCI-H460 lung 78.7% and 106% | HOP-92 NSCLC 73.1% and 85.7% | NCI-H522 lung 83.1% | A549/ATCC NSCLC 88.2% and 98.7% | 786-0 renal 102% | COLO 205 colon 81.6% and 113% | DU-145 prostate 80.8% and 102% | MALME-3M melanoma 89.2% and 110% | MDA-MB-231 breast 103% | SF-268 CNS 101% | SF-295 CNS 93.7% and 118% | SF-539 CNS 103% and 110% | UACC-257 melanoma 80% and 114%

Nc1ccc(O)c(C(=O)O)c1
inactive: NCI-H23 lung 92.7% and 105% and 94.2% | NCI-H226 lung 95.4% and 92.4% and 116% | NCI-H322M lung 131% and 106% and 99.2% | HOP-62 NSCLC 92.5% and 103% and 90.9% | NCI-H460 lung 103% and 101% and 116% | HOP-92 NSCLC 104% and 105% | NCI-H522 lung 102% and 101% | A549/ATCC NSCLC 105% and 97% | 786-0 renal 98.9% and 101% and 94.7% | COLO 205 colon 107% and 134% | DU-145 prostate 105% and 128% | K-562 leukemia 92.9% and 74.2% | MALME-3M melanoma 109% and 116% | MDA-MB-231 breast 84.3% and 91.9% and 109% | RXF 393 renal 92.4% and 115% and 127% | SF-268 CNS 89.5% and 104% and 110% | SF-295 CNS 109% and 107% and 113% | SF-539 CNS 102% and 103% and 114% | UACC-257 melanoma 109% and 110% | M14 melanoma 93.8% and 104% and 95.1%

COc1ccc(S(=O)(=O)c2ccc(F)cc2)cc1
inactive: NCI-H23 lung 102% | NCI-H226 lung 97.1% | NCI-H322M lung 117% | HOP-62 NSCLC 109% | NCI-H460 lung 114% | HOP-92 NSCLC 92.7% | NCI-H522 lung 83.3% | A549/ATCC NSCLC 82.4% | 786-0 renal 103% | COLO 205 colon 113% | DU-145 prostate 113% | K-562 leukemia 115% | MALME-3M melanoma 93% | MDA-MB-231 breast 94.2% | RXF 393 renal 138% | SF-268 CNS 101% | SF-295 CNS 116% | SF-539 CNS 111% | UACC-257 melanoma 93.8% | M14 melanoma 101%

Cc1cc(O)c(C(C)C)cc1N=O
inactive: NCI-H23 lung 95.4% and 111% | NCI-H226 lung 99.6% and 108% | NCI-H322M lung 115% and 104% | HOP-62 NSCLC 103% and 99.4% | NCI-H460 lung 115% | HOP-92 NSCLC 79.7% | NCI-H522 lung 93.8% and 74.7% | A549/ATCC NSCLC 106% and 99.9% | 786-0 renal 98.6% and 103% | COLO 205 colon 106% and 112% | DU-145 prostate 108% and 104% | K-562 leukemia 99.6% | MALME-3M melanoma 113% and 108% | MDA-MB-231 breast 83.3% and 100% | RXF 393 renal 112% and 113% | SF-268 CNS 99.7% and 96.1% | SF-295 CNS 98.8% and 121% | SF-539 CNS 98.7% and 101% | UACC-257 melanoma 103% and 97.1% | M14 melanoma 104%

Cc1cc2nc3ccc(=[N+](C)C)cc-3sc2cc1N
4.64% (active) and 15.1% (inactive): SF-295 CNS
0.425% (active) and 42.7% (inactive): HOP-62 NSCLC
inactive: NCI-H23 lung 21.7% | NCI-H226 lung 43.3% and 58.9% | NCI-H322M lung 22.6% and 38.3% | 786-0 renal 39.4% and 35.9% | RXF 393 renal 51.6% and 36% | UACC-257 melanoma 24.9% and 61.4%
43.1% (inactive) and 8.68% (active): HOP-92 NSCLC
-55.4% (active) and 13% (inactive): NCI-H522 lung
active: NCI-H460 lung 6.67% and 7.84% | A549/ATCC NSCLC 6.81% and 7.05% | COLO 205 colon -68.6% and -23.5% | DU-145 prostate 3.25% and -41.6% | K-562 leukemia 7.3% | MALME-3M melanoma -47.8% and -3.68% | MDA-MB-231 breast -18.8% and -10.4% | SF-268 CNS -8.64% and -29.4% | SF-539 CNS -39.6% and 3.1% | M14 melanoma -26.3% and 8.5%

COC(=O)c1nc(=S)[nH]c(C(=O)OC)c1C(=O)c1ccc(OC)cc1
inactive: NCI-H23 lung 97.4% | NCI-H226 lung 90.7% | NCI-H322M lung 104% | HOP-62 NSCLC 123% | NCI-H460 lung 114% | HOP-92 NSCLC 95.9% | NCI-H522 lung 101% | A549/ATCC NSCLC 118% | 786-0 renal 113% | COLO 205 colon 117% | DU-145 prostate 117% | K-562 leukemia 106% | MALME-3M melanoma 97.5% | MDA-MB-231 breast 100% | RXF 393 renal 108% | SF-268 CNS 112% | SF-295 CNS 99.6% | SF-539 CNS 99.3% | UACC-257 melanoma 109% | M14 melanoma 108%

CC(CN(C)C)CN1c2ccccc2Sc2ccccc21 (configuration not stated)
inactive: NCI-H23 lung 88.9% and 86% and 86.6% | NCI-H226 lung 132% and 112% | NCI-H322M lung 73.1% and 83.9% and 65.2% | HOP-62 NSCLC 92.2% and 78.2% and 80.8% | NCI-H460 lung 95% and 94.3% and 93.5% | HOP-92 NSCLC 21.4% | NCI-H522 lung 81.1% and 116% and 87.2% | A549/ATCC NSCLC 91.8% and 103% and 91.5% | 786-0 renal 59.5% and 45% and 69.1% | COLO 205 colon 48.4% and 84.5% and 85% | DU-145 prostate 97.3% and 111% and 90% | K-562 leukemia 67.2% and 72.1% and 49.8% | MALME-3M melanoma 81.7% and 101% and 95.8% | MDA-MB-231 breast 62% and 90% | RXF 393 renal 53.3% and 86.1% and 70.7% | SF-268 CNS 90.8% and 91.7% and 78.1% | SF-295 CNS 88% and 35.8% and 92% | SF-539 CNS 91.7% and 81.9% | UACC-257 melanoma 65.1% and 110% and 92.1% | M14 melanoma 47.9% and 81.3% and 75.8%
